Compound activity deposited in PubChem by several laboratories.
EphB4 antag: antagonists of human EphB4-ephrin-B2 interaction; inhibition, % at 7 µM; P54760; actives 0.15% (n = 97,000); AID 720; EphB4 LBD / TNYL-RAW-Alexa532 peptide, fluorescence polarization;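 active means inhibition above the screen-wide mean inhibition plus 3 SD, cut at about 15% in these data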;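 further: 0% = DMSO wells and 100% = excess unlabeled TNYL-RAW peptide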
CYP2C9 activ: CYP2C9 (human) activation; P11712; AID 1024; recombinant CYP2C9, luciferin-H conversion, luminescence; hits give high values; factor 1 = untreated enzyme, 0 = blocked; actives 1.4% (n = 96,000); activation factor at 5 µM;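 active means activation factor of 2 or more for CYP2C9 at a 5 µM dose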;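 further: 0 = sulfaphenazole-blocked wells and 1 = vehicle-only wells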
Target sequence (P11712 whole entry, looked up): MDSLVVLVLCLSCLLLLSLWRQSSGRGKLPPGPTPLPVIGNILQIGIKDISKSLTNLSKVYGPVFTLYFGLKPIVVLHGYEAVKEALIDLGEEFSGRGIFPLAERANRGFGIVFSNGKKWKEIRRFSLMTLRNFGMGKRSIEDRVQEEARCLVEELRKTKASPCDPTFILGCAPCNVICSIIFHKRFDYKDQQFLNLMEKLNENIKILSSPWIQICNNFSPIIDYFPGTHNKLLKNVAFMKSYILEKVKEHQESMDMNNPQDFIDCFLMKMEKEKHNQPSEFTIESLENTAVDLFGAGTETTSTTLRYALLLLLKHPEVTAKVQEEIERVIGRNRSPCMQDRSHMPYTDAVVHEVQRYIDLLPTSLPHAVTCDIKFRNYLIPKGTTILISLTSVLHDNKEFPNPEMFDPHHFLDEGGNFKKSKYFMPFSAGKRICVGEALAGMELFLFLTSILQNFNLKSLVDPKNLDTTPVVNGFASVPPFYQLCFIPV
CYP2C9 inhib: human CYP2C9 inhibition | inhibition, % at 5 µM | P11712 | actives 20% (n = 96,000) | CYP2C9 Supersomes, luciferin-H conversion, luminescence | AID 777;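 active means blocking of liver enzyme CYP2C9 beyond about 50% at 5 µM, limit read from the data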
CYP2C19 inh: human CYP2C19 inhibition. actives 21% (n = 96,000). inhibition, % at 5 µM. CYP2C19 Supersomes, luciferin-H EGE luminescence, 30 min. AID 778. P33261;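 active means CYP2C19 inhibition above a set limit at 5 µM in the primary screen, cut at about 50% in these data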;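 further: plate controls were negative control wells for no effect and 2.5 mM tranylcypromine positive control for full effect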
CYP2C19 activ: increases human CYP2C19 enzyme activity; P33261; recombinant CYP2C19, luciferin-H EGE luminescence; hits give high values; 0 = fully inhibited enzyme, 1 = untreated enzyme; 96,000 tested, under 10 active; activation factor at 5 µM;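 active means activation factor of at least 2 at 5 µM in the primary screen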;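 further: 0 = wells with 2.5 mM tranylcypromine and 1 = vehicle-only wells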
Starred values were filed as active, the others as inactive; · = no result given. An excerpt weighted towards active compounds, which were near 27% of everything screened.

SMILES	EphB4 antag	CYP2C9 activ	CYP2C9 inhib	CYP2C19 inh	CYP2C19 activ
Cn1c(=O)c2nc(NCc3ccccc3)cnc2n(C)c1=O	0	0.3	73*	74*	0.3
COC(=O)c1[nH]c2ccc(C)cc2c1NC(=O)Nc1ccc(OC)cc1	-7	0.9	6	54*	0.5
Cc1cccc(NC(=O)c2snc3c(=O)[nH]cnc23)c1	-7	0.5	52*	34	0.7
O=C(Cn1cc(C(=O)c2ccco2)c2ccccc21)NCc1ccco1	0	0.6	37	24	0.8
CC(C)CNC(=O)c1c2c(nc3ccccc13)-c1ccccc1CC2	1	0.5	46	17	0.8
CCOC(=O)C1=C(C)NC(=O)NC1c1ccccc1OCc1c(F)cccc1Cl (configuration not stated)	-1	0.3	70*	21	0.8
Cc1cnn(CCC(=O)NNC(=S)Nc2ccc(F)cc2)c1	-1	1	2	6	0.9
CCc1cccc(OCCCN2C(=O)NC(C)(C)C2=O)c1	2	0.4	60*	92*	0.1
CCc1nnc(NC(=O)CSc2nnc(-c3ccc(S(=O)(=O)N4CCCC4)cc3)n2CC)s1	2	·	·	·	·
Fc1ccccc1OCCSc1nnnn1-c1ccccc1	9	0.6	44	43	0.6
Cc1ccc(-c2nc(CCN3C(=O)c4ccccc4C3=O)cs2)cc1	5	0.7	30	52*	0.5
Cc1ccc(C)c(NS(=O)(=O)c2cc(C(=O)Nc3cccc(N(C)S(C)(=O)=O)c3)ccc2C)c1	-10	0.2	79*	24	0.8
COc1ccc(CCNC(=O)CCn2cccc2)cc1OC	-4	0.8	20	37	0.6
CC1CC1C(=O)OCC(=O)NCc1ccc(Cl)cc1 (configuration not stated)	0	0.5	53*	97*	0
COc1ccc(N(CC(=O)Nc2ccc(S(=O)(=O)N3CCOCC3)cc2)S(=O)(=O)c2ccccc2)cc1	-2	0.5	48	28	0.7
COc1ccc(OC)c(C(=O)CSc2nnnn2C)c1	·	1	4	28	0.7
Cc1ccccc1C(=O)Nc1ccc(Br)cn1	3	0.9	14	46	0.5
COc1ccc(NC(=O)N2Cc3ccccc3CC2C(=O)NC(C)(C)C)cc1 (configuration not stated)	2	1	-3	6	0.9
Cc1ccc(CNC(=O)C(OC(=O)c2ccco2)C(C)C)cc1 (configuration not stated)	·	0.4	61*	86*	0.1
O=S(=O)(c1ccccc1)n1ccc2ccccc21	-1	2.4*	-138	36	0.6
O=C(NC1CCCCC1)C(c1ccco1)N(Cc1ccco1)C(=O)c1ccco1 (configuration not stated)	4	0.4	63*	65*	0.4
CN(C)c1ccc(C(c2nnnn2C(C)(C)C)N2CCN(C(=O)c3ccco3)CC2)cc1 (configuration not stated)	0	1.1	-6	61*	0.4
CCOc1c(Br)cc(CNc2ccc3c(c2)OCCO3)cc1OC	3	0.1	86*	86*	0.1
C=CCN1C(=O)/C(=C\c2ccc(Cl)cc2)N=C1SCC(=O)NC1CCCCC1	1	0.9	6	9	0.9
C=CCOC(=O)CSCC(NC(=O)OC(C)(C)C)C(=O)OCC (configuration not stated)	5	0.5	45	58*	0.4
SMILES	EphB4 antag	CYP2C9 activ	CYP2C9 inhib	CYP2C19 inh	CYP2C19 activ
CCOC(=O)c1nn(-c2cccc(Cl)c2)c(C)c1C(C)=O	-1	0.4	64*	100*	0
CCCCCc1nnc(NC(=O)C2CCCO2)s1 (configuration not stated)	-3	0.9	9	6	0.9
COC(=O)COc1ccc(S(=O)(=O)N2CCc3ccccc3C2)cc1C	9	2.1*	-109	79*	0.2
CCOc1ccc(N(C(C)C(=O)Nc2ccc(OC)cc2)S(C)(=O)=O)cc1 (configuration not stated)	3	0.3	72*	74*	0.3
N#Cc1ccc(OCC(=O)N2CCN(S(=O)(=O)c3cccs3)CC2)cc1	3	0.9	14	7	0.9
CCCCNC(=O)COC(=O)c1ccc(NS(=O)(=O)c2ccc3c(c2)OCCO3)cc1	-4	0.1	91*	31	0.7
Cc1noc(C)c1C(=O)OCC(=O)c1cc(C)n(Cc2ccccc2Cl)c1C	-3	0.1	87*	90*	0.1
N#Cc1ccccc1Cn1c(=O)n(Cc2ccc(C(=O)NCc3ccco3)cc2)c(=O)c2sccc21	·	0.6	36	-8	1.1
CN1CCN(S(=O)(=O)c2ccc(NC(=O)c3ccc(Br)s3)cc2)CC1	-1	0.4	59*	52*	0.5
Cc1ccc(C(=O)C2C(c3cccs3)NC(=O)NC2(O)C(F)(F)F)cc1 (configuration not stated)	6	1.3	-35	-15	1.2
COc1ccccc1NC(=O)CSc1ncn[nH]1	-5	1.2	-22	17	0.8
COc1ccc2c(c1)C(=NN)c1cc(OC)ccc1-2	-4	0.4	62*	38	0.6
CCOc1cc(S(=O)(=O)N2CCC(Cc3ccccc3)CC2)c(OCC)cc1-n1cnnn1	·	0.3	73*	53*	0.5
CCC1(C)Cc2ccccc2-c2nc3n(c(=O)c21)CC(C(=O)O)S3 (configuration not stated)	5	0.3	69*	-1	1
CCC(=O)Oc1ccc(C(=O)Nc2ccc3c(c2)C(=O)N(C2CCCCC2)C3=O)cc1	-3	0.4	58*	24	0.8
O=C(O)C1Cc2ccccc2CN1S(=O)(=O)c1ccc2ccccc2c1 (configuration not stated)	-6	0.9	8	4	1
COc1ccc(-c2cc(=O)[nH][nH]2)cc1OC	-2	1	-3	3	1
COc1ccc(C(=O)n2nc(-c3ccccc3)nc2SC)cc1	-2	0.9	11	31	0.7
CCOC(=O)C(C)Oc1ccc2c(C)cc(=O)oc2c1C(C)=O (configuration not stated)	-2	0.9	7	58*	0.4
O=C(C1CCCN(S(=O)(=O)c2cccc3nonc23)C1)N1CCC(Cc2ccccc2)CC1 (configuration not stated)	-2	1.8	-79	51*	0.5
CCC(=O)N1CCc2cc(OC)c(OC)cc2C1COc1ccc(C(=O)OC)cc1 (configuration not stated)	1	0.7	33	60*	0.4
CC(C)(C)n1ncc2c(=O)n(CC(=O)NC3CCCCC3)cnc21	3	1	-4	-12	1.1
Cc1ccc2nc(-c3ccc(NS(C)(=O)=O)cc3)cc(-c3ccccc3)c2c1	2	0.5	53*	10	0.9
C=CCNc1cnn(CC(C)=O)c(=O)c1Br	-1	1	-5	7	0.9
CC(C)(C)NS(=O)(=O)c1ccc(CCC(=O)N2CCCCC2)cc1	-2	0.6	39	61*	0.4
SMILES	EphB4 antag	CYP2C9 activ	CYP2C9 inhib	CYP2C19 inh	CYP2C19 activ
CC(=NC1CC1)C1=C(O)c2ccccc2C1=O	3	1	2	28	0.7
COCCSc1nnc(NC(=O)C2CCCO2)s1 (configuration not stated)	·	0.9	9	1	1
CCOc1ccccc1NS(=O)(=O)c1cccc2nsnc12	2	0.7	29	91*	0.1
Nc1n[nH]c2c1C1(CCCCC1)Cc1ccccc1-2	·	0.7	33	58*	0.4
CCN(CC)CCCNC(=O)c1cc(-c2ccc(Cl)c(Cl)c2)on1	1	0.9	6	-3	1
COc1ccc(C2CC2/C(=N/OC(=O)c2cccs2)c2ccccc2)cc1 (configuration not stated)	-3	0.1	94*	71*	0.3
Cc1onc(-c2ccccc2)c1C(=O)N1CCN(S(=O)(=O)c2ccc3c(c2)OCCO3)CC1	·	0.6	41	74*	0.3
COc1ccc(CCn2c(C)cc(C(=O)CSc3nc(N)cc(=O)[nH]3)c2C)cc1	-1	0.9	8	23	0.8
